PubChem BioAssay (NCI)
This is part of a sample that, as a whole, favours compounds with a hit. Of some 83,000 tested, about 20% had one in any assay.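 96-well plates, one dose, 48 hours. Percent growth reported; active if below 10.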 Calls of active or inactive are those of the source.

How the values were obtained:
Experiment in all cases: NCI-60 one-dose screen, 48 h (100 = growth as untreated, 0 = no growth, -100 = all killed)
Conditions in all cases: 10 µM
[1] = tested on: SR leukemia
[2] = tested on: RPMI-8226 leukemia
[3] = tested on: OVCAR-8 ovarian
[4] = tested on: OVCAR-5 ovarian
[5] = tested on: OVCAR-4 ovarian
[6] = tested on: SK-OV-3 ovarian
[7] = tested on: IGROV1 ovarian
[8] = tested on: OVCAR-3 ovarian
[9] = tested on: HS 578T breast
[10] = tested on: NCI/ADR-RES ovarian
[11] = tested on: T-47D breast
[12] = tested on: BT-549 breast
[13] = tested on: MDA-MB-435 melanoma
[14] = tested on: SW-620 colon
[15] = tested on: MCF7 breast
[16] = tested on: HCT-116 colon
[17] = tested on: HCC-2998 colon
[18] = tested on: KM12 colon

Measured: growth

COc1ccc2nc(-c3ccccc3)cc(C(C)=O)c2c1
inactive: [1] 81.6% | [2] 94.5% | [3] 97.3% | [4] 92.4% | [5] 103% | [6] 107% | [7] 86.2% | [8] 115% | [9] 94.3% | [10] 90.1% | [11] 69.5% | [12] 93.6% | [13] 98% | [14] 99.9% | [15] 72.6% | [16] 91.2% | [17] 107% | [18] 103%

Cc1cccc2c1O/C(=C\c1ncc([N+](=O)[O-])n1C)C2=O
inactive: [11] 89.7%
active: [1] 9.3% | [2] -13% | [3] -21.3% | [4] -15.7% | [5] -2.81% | [6] -17.5% | [7] -18.1% | [8] -12.2% | [9] -23.9% | [10] 2.37% | [12] -53.7% | [13] -54.1% | [14] -11.6% | [15] 2.72% | [16] -66.6% | [17] -73.1% | [18] -50.6%

COC(=O)[C@]12CC[C@@H](C)[C@H](C)[C@@H]1C1=CC[C@@H]3[C@@]4(C)C[C@@H](O)[C@H](O)[C@@](C)(CO)[C@@H]4[C@H](O)C[C@@]3(C)[C@]1(C)CC2
active: [1] -36.5% | [2] -20.7% | [3] -27.3% | [4] -21.6% | [5] -11% | [6] -33.1% | [7] -19.8% | [8] -64.9% | [9] -13% | [10] -22.8% | [11] -47.1% | [12] -66.1% | [13] -66.9% | [14] -54.1% | [15] -24.3% | [16] -82.3% | [17] -89.2% | [18] -74.2%

NC(=O)C12C(=O)NC(=O)C1(C(=O)O)C21CCCC1 (configuration not stated)
inactive: [1] 106% | [2] 94.6% | [3] 104% | [4] 110% | [5] 104% | [6] 116% | [7] 106% | [8] 116% | [9] 107% | [10] 114% | [11] 114% | [12] 104% | [13] 100% | [14] 104% | [15] 96.3% | [16] 101% | [17] 114% | [18] 113%

O=C(N/N=c1/ccoc2cccnc12)N1CCN(c2ncccn2)CC1
inactive: [1] 20.6% | [2] 30.6% | [3] 25.3% | [4] 50% | [5] 18.3% | [6] 15.4% | [7] 31.4% | [8] 30.6% | [9] 51.4% | [10] 10.1% | [12] 47.9% | [13] 34.9% | [14] 33.1% | [15] 11.2% | [16] 16% | [17] 26.1% | [18] 24.7%
active: [11] 9.29%

CCN(CC)c1ccc(/C=C/C2=[N+](C)c3ccccc3C2(C)C)c(C)c1
inactive: [4] 30.6% | [5] 18.4% | [7] 31.8% | [9] 41.8% | [10] 33.4% | [14] 18.7% | [17] 23.3%
active: [1] -14.6% | [2] -25.7% | [3] 8.1% | [6] -6.99% | [8] 8.86% | [11] -0.932% | [12] -13.2% | [13] -13.7% | [15] 3.87% | [16] 5.94% | [18] -34.7%

Cc1nc2sccn2c1-c1csc(Nc2cccc(Cl)c2C)n1
inactive: [1] 17.7% | [2] 45% | [3] 65.6% | [4] 77.9% | [5] 45.7% | [6] 79.1% | [7] 62% | [8] 64.3% | [9] 53.1% | [10] 41.6% | [11] 36.2% | [12] 43.9% | [14] 49.1% | [15] 38.1% | [16] 46.1% | [17] 69% | [18] 50.8%
active: [13] 7.55%

Nc1ccc2c(c1)Cc1cc(N)c(Cl)cc1-2
inactive: [1] 88.8% | [2] 96.8% | [3] 97.9% | [4] 112% | [5] 84% | [6] 113% | [7] 98.2% | [8] 124% | [9] 89.8% | [10] 107% | [11] 54.3% | [12] 90.3% | [13] 94.3% | [14] 108% | [15] 42.6% | [16] 100% | [17] 103% | [18] 108%

COc1ccc(-c2nnc(COc3ccc(NC(=O)Nc4cccc(C(F)(F)F)c4)cc3F)o2)cc1
inactive: [2] 33.6% | [3] 49.1% | [4] 82.5% | [5] 61.4% | [6] 103% | [7] 68.8% | [8] 56.9% | [9] 67.3% | [10] 54.8% | [11] 34.8% | [12] 82.7% | [13] 61.6% | [14] 54.3% | [15] 88.7% | [16] 56.7% | [17] 50.9% | [18] 24%
active: [1] 3.93%
